# Assay results published in PubChem BioAssay.
# Where “and” joins values, the source holds several entries; their conditions need not be identical. Equal values may be shown once. Inconclusive results are not listed. Calls of active or inactive are those of the source. Unless noted, the limit is not given here; nearly all actives have AC50 up to about 26 µM.
# Assays:
# [1] = viability loss in pontine glioma line – cell-based, SU-DIPG-XVII, MIPE5.0, CellTiter-Glo, qHTS, dose response (AID 1347060); settings: CellTiter-Glo ATP luminescence;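 as to AC50: cells exposed to compound for 48 hours before viability readout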
# [2] = viability loss in pontine glioma line – cell-based, SU-DIPG-XIII, MIPE4.0, CellTiter-Glo, qHTS, dose response (AID 1347061; cut-off not given, nearly all actives have AC50 up to about 37 µM;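 also: cells exposed to compound for 48 hours before readout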); settings: CellTiter-Glo ATP luminescence
# [3] = growth inhibition of DIPG cells – cell-based, MIPE4.0 library, CellTiter-Glo luminescence, qHTS (AID 1347066; cut-off not given, nearly all actives have AC50 up to about 30 µM;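 also: cells exposed to compound for 48 hours before readout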); settings: SU-DIPG-VI viability, CellTiter-Glo ATP luminescence
# [4] = growth inhibition of DIPG cells – cell-based, MIPE5.0 library, qHTS (AID 1347068; cut-off not given, nearly all actives have IC50 up to about 30 µM;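 as to IC50: cells exposed to compound for 48 hours before viability readout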); settings: SU-DIPG-XXV viability
# [5] = viability loss in pontine glioma line – cell-based, SU-DIPG-XXV, MIPE5.0, CellTiter-Glo, qHTS, dose response (AID 1347065); settings: CellTiter-Glo ATP luminescence;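 also: cells exposed to compound for 48 hours before ATP readout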
# [6] = JHH-DIPG-1 glioma cell viability, MIPE5.0 library, CellTiter-Glo luminescence, qHTS (AID 1347067); settings: JHH-DIPG-1 glioma viability, CellTiter-Glo ATP luminescence;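 also: cells exposed to compound for 48 hours before readout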
# [7] = viability loss in pontine glioma line – cell-based, JHH-DIPG-1, MIPE4.0, CellTiter-Glo, qHTS, dose response (AID 1347062; cut-off not given, nearly all actives have AC50 up to about 27 µM;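 as to AC50: cells exposed to compound for two days before readout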); settings: JHH-DIPG-1 viability, CellTiter-Glo ATP luminescence
# [8] = viability loss in pontine glioma line – cell-based, SU-DIPG-IV, MIPE4.0, CellTiter-Glo, qHTS, dose response (AID 1347063; cut-off not given, nearly all actives have AC50 up to about 30 µM;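 also: compound exposure lasted 48 hours before the viability readout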); settings: CellTiter-Glo ATP luminescence
# [9] = viability loss in pontine glioma line – cell-based, SU-DIPG-XIII, MIPE5.0, CellTiter-Glo, qHTS, dose response (AID 1347064; cut-off not given, nearly all actives have AC50 up to about 23 µM;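 as to AC50: cells exposed to compound for 48 hours before the viability read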); settings: CellTiter-Glo ATP luminescence
# [10] = viability loss with induced miR-34 in A549 – imaging, A549 dox-inducible miR-34, nuclei and caspase counts, primary screen (AID 1347080;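 active = compounds whose cell count with miR-34 switched on is under 0.7 times the count with it off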); settings: A549 miR-34 inducible, Hoechst nuclei count, 48 h
# [11] = MELAS cybrid and Rieske KO viability enhancers – cell-based, MELAS cybrids, Rieske KO mouse fibroblasts, CellTiter-Glo, primary screen (AID 1508586;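 active = mean z-score across replicates of 1.96 or higher in either the MELAS or the Rieske mutant cell line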;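 also: z relative to plate mean and SD of compound and empty wells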); settings: low glucose
# [12] = compounds altering HSF1 focus formation in cells – imaging, Selleck Cancer Library (AID 1347162; in the data active = plate-normalised HSF1 focus index below about 0.46); settings: human cells, HSF1 nuclear foci imaging, at 10 µM; SSMD: measured here: HSF1 foci SSMD mean; cell count: measured here: cell number; plate-normalised HSF1 focus index: stronger effect = lower value
# [13] = drug combination growth inhibition, ovarian cancer – cell-based, oncology-focused library, rucaparib conditional, profiling panel (AID 1508598;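 active = normalized viability below 100% at a tested concentration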); settings: patient-derived ovarian cancer cells, CellTiter-Glo viability, 144 h, stronger effect = lower value
# [14] = P. berghei load reduction in hepatocytes – cell-based, HepG2, luciferase luminescence, HepG2 viability, primary screen (AID 624349; in the data active = parasite load remaining mostly below about 12%, no sharp cut-off; inactive = mostly above about 10%;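 also: 100% = mean of DMSO negative control wells on the same plate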); settings: P. berghei liver stage in HepG2, luciferase luminescence, concentration not given here; parasite load remaining: stronger effect = lower value; viability: measured here: HepG2 viability without parasites
# [15] = liver-stage malaria parasite load reduction – cell-based, known kinase inhibitor set, luminescence, hepatoma host viability (AID 624392; call rule not given here;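 also: infected cells incubated roughly two days before readout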); settings: Plasmodium liver stage in hepatoma cells, luciferase luminescence, concentration not given here; liver cell % of control: measured here: host liver cell viability; parasite % of control: stronger effect = lower value
# [16] = stronger effect = lower value, cell number ratio, induced over uninduced
# [17] = measured here: relative caspase fold change +Dox/-Dox
# [18] = measured here: total cells with miR-34 induction, stronger effect = lower value
# [19] = measured here: total cells without miR-34 induction
# [20] = MELAS cybrid survival, CellTiter-Glo 48 h, stronger effect = higher value
# [21] = Rieske KO mouse fibroblast survival, CellTiter-Glo 72 h
smiles,measurement,setting,value
CC[C@H](C)n1cc(C)c2c(C(=O)NCc3c(C)cc(C)[nH]c3=O)cc(-c3ccc(N4CCNCC4)nc3)cc21,outcome,[1],inactive
same,AC50,[2],14800 nM (active)
same,AC50,[3],23500 nM (active)
same,IC50,[4],20900 nM (active)
CC1=C(C(=O)Nc2cc3cn[nH]c3cc2F)C(c2ccc(Cl)cc2F)N=C(c2ccnc(Cl)c2)N1 (configuration not stated),AC50,[1],13200 nM (active)
same,outcome,[2],inactive
same,AC50,[5],5900 nM (active)
same,AC50,[6],16600 nM (active)
NC1=N[C@H]2[C@H](CS[C@H]2CCCCC(=O)O)N1,outcome,[1],inactive
same,outcome,[7],inactive
same,outcome,[8],inactive
same,outcome,[9],inactive
same,outcome,[5],inactive
same,outcome,[3],inactive
same,outcome,[6],inactive
Cc1ccc(NC(=O)C2(c3ccc4c(c3)OC(F)(F)O4)CC2)nc1-c1cccc(C(=O)O)c1,outcome,[1],inactive
same,AC50,[7],83.3 nM (active)
same,AC50,[8],118 nM (active)
same,outcome,[9],inactive
same,outcome,[5],inactive
same,AC50,[3],1180 nM (active)
same,outcome,[6],inactive
same,outcome,[4],inactive
same,fold change,[10]; [16],0.92 (inactive)
same,fold change,[10]; [17],0.757
same,cell count,[10]; [18],8150
same,cell count,[10]; [19],8860
same,z-score,[11]; [20],-0.25 (inactive)
same,z-score,[11]; [21],-0.226
C=C[C@H]1CN2CCC1C[C@@H]2C(O)c1ccnc2ccc(OC)cc12 (some centres not stated),outcome,[1],inactive
same,outcome,[7],inactive
same,outcome,[8],inactive
same,outcome,[9],inactive
same,outcome,[5],inactive
same,outcome,[3],inactive
same,outcome,[6],inactive
same,outcome,[4],inactive
same,fold change,[10]; [16],0.966 (inactive)
same,fold change,[10]; [17],0.977
same,cell count,[10]; [18],5680
same,cell count,[10]; [19],5880
O=C(O)CCCCCC(=O)NN=C1CCCC1,outcome,[1],inactive
same,outcome,[7],inactive
same,outcome,[8],inactive
same,outcome,[9],inactive
same,outcome,[5],inactive
same,outcome,[3],inactive
same,outcome,[6],inactive
same,outcome,[4],inactive
O=C1CCCC(=O)C1C(=O)c1ccc(C(F)(F)F)cc1[N+](=O)[O-],outcome,[1],inactive
same,outcome,[7],inactive
same,outcome,[8],inactive
same,outcome,[9],inactive
same,outcome,[5],inactive
same,outcome,[3],inactive
same,outcome,[6],inactive
same,outcome,[4],inactive
CCCCOc1ccc(C(=O)Nc2ccc(F)cc2F)cc1,outcome,[1],inactive
same,outcome,[7],inactive
same,outcome,[8],inactive
same,outcome,[9],inactive
same,outcome,[5],inactive
same,outcome,[3],inactive
same,outcome,[6],inactive
same,outcome,[4],inactive
same,fold change,[10]; [16],0.889 (inactive)
same,fold change,[10]; [17],0.917
same,cell count,[10]; [18],9070
same,cell count,[10]; [19],10200
same,z-score,[11]; [20],-0.373 (inactive)
same,z-score,[11]; [21],0.589
O=C(Cc1ccc(-c2ccc(OCCN3CCOCC3)cc2)cn1)NCc1ccccc1,AC50,[1],118 nM (active)
same,AC50,[7],59 nM (active)
same,AC50,[8],11.8 nM (active)
same,AC50,[9],661 nM (active)
same,AC50,[5],118 nM (active)
same,AC50,[3],1050 nM (active)
same,AC50,[6],132 nM (active)
same,IC50,[4],525 nM (active)
same,fold change,[10]; [16],1.21 (inactive)
same,fold change,[10]; [17],0.488
same,cell count,[10]; [18],1530
same,cell count,[10]; [19],1260
same,SSMD,[12],2.71
same,cell count,[12],6240
same,plate-normalised HSF1 focus index,[12],1.14 (inactive)
same,z-score,[11]; [20],1.14 (inactive)
same,z-score,[11]; [21],-0.489
same,viability,"[13]; at 0.000305 µM, OCI-C5x cells, with rucaparib 10 µM, 100% = cells with rucaparib alone",106% (inactive)
same,viability,"[13]; at 0.000305 µM, OCI-C5x cells, without rucaparib",114% (inactive)
same,viability,"[13]; at 0.000305 µM, OCI-P5x cells, with rucaparib 20 µM, 100% = cells with rucaparib alone",109% (inactive)
same,viability,"[13]; at 0.000305 µM, OCI-P5x cells, without rucaparib",106% (inactive)
same,viability,"[13]; at 0.00122 µM, OCI-C5x cells, with rucaparib 10 µM, 100% = cells with rucaparib alone",111% (inactive)
same,viability,"[13]; at 0.00122 µM, OCI-C5x cells, without rucaparib",124% (inactive)
same,viability,"[13]; at 0.00122 µM, OCI-P5x cells, with rucaparib 20 µM, 100% = cells with rucaparib alone",108% (inactive)
same,viability,"[13]; at 0.00122 µM, OCI-P5x cells, without rucaparib",108% (inactive)
same,viability,"[13]; at 0.00488 µM, OCI-C5x cells, with rucaparib 10 µM, 100% = cells with rucaparib alone",112% (inactive)
same,viability,"[13]; at 0.00488 µM, OCI-C5x cells, without rucaparib",109% (inactive)
same,viability,"[13]; at 0.00488 µM, OCI-P5x cells, with rucaparib 20 µM, 100% = cells with rucaparib alone",105% (inactive)
same,viability,"[13]; at 0.00488 µM, OCI-P5x cells, without rucaparib",96.7% (active)
same,viability,"[13]; at 0.0195 µM, OCI-C5x cells, with rucaparib 10 µM, 100% = cells with rucaparib alone",101% (inactive)
same,viability,"[13]; at 0.0195 µM, OCI-C5x cells, without rucaparib",58.9% (active)
same,viability,"[13]; at 0.0195 µM, OCI-P5x cells, with rucaparib 20 µM, 100% = cells with rucaparib alone",85.3% (active)
same,viability,"[13]; at 0.0195 µM, OCI-P5x cells, without rucaparib",29.6% (active)
same,viability,"[13]; at 0.0781 µM, OCI-C5x cells, with rucaparib 10 µM, 100% = cells with rucaparib alone",62.9% (active)
same,viability,"[13]; at 0.0781 µM, OCI-C5x cells, without rucaparib",50.7% (active)
same,viability,"[13]; at 0.0781 µM, OCI-P5x cells, with rucaparib 20 µM, 100% = cells with rucaparib alone",69.5% (active)
same,viability,"[13]; at 0.0781 µM, OCI-P5x cells, without rucaparib",23.9% (active)
same,viability,"[13]; at 0.313 µM, OCI-C5x cells, with rucaparib 10 µM, 100% = cells with rucaparib alone",40.7% (active)
same,viability,"[13]; at 0.313 µM, OCI-C5x cells, without rucaparib",33.9% (active)
same,viability,"[13]; at 0.313 µM, OCI-P5x cells, with rucaparib 20 µM, 100% = cells with rucaparib alone",58.7% (active)
same,viability,"[13]; at 0.313 µM, OCI-P5x cells, without rucaparib",18.5% (active)
same,viability,"[13]; at 1.25 µM, OCI-C5x cells, with rucaparib 10 µM, 100% = cells with rucaparib alone",46.4% (active)
same,viability,"[13]; at 1.25 µM, OCI-C5x cells, without rucaparib",34.1% (active)
same,viability,"[13]; at 1.25 µM, OCI-P5x cells, with rucaparib 20 µM, 100% = cells with rucaparib alone",58.9% (active)
same,viability,"[13]; at 1.25 µM, OCI-P5x cells, without rucaparib",17.4% (active)
same,viability,"[13]; at 5 µM, OCI-C5x cells, with rucaparib 10 µM, 100% = cells with rucaparib alone",50.3% (active)
same,viability,"[13]; at 5 µM, OCI-C5x cells, without rucaparib",32.6% (active)
same,viability,"[13]; at 5 µM, OCI-P5x cells, with rucaparib 20 µM, 100% = cells with rucaparib alone",49.4% (active)
same,viability,"[13]; at 5 µM, OCI-P5x cells, without rucaparib",15.3% (active)
C=C1C(=O)OC2/C=C(/C)CC/C=C(/C)CCC12 (configuration not stated),AC50,[1],20900 nM (active)
same,outcome,[2],inactive
same,AC50,[5],18600 nM (active)
same,AC50,[6],16600 nM (active)
CC(/C=C1\SC(=S)N(CC(=O)O)C1=O)=C\c1ccccc1,outcome,[1],inactive
same,outcome,[7],inactive
same,outcome,[8],inactive
same,outcome,[9],inactive
same,outcome,[5],inactive
same,outcome,[3],inactive
same,outcome,[6],inactive
CCc1cnn2c(NCc3ccc[n+]([O-])c3)cc(N3CCCC[C@H]3CCO)nc12,AC50,[1],37.2 nM (active)
same,AC50,[7],23.5 nM (active)
same,AC50,[8],18.7 nM (active)
same,AC50,[9],37.2 nM (active)
same,AC50,[5],29.5 nM (active)
same,outcome,[3],inactive
same,AC50,[6],41.7 nM (active)
CC(C)n1c(/C=C/[C@H](O)C[C@H](O)CC(=O)O)c(-c2ccc(F)cc2)c2ccccc21,parasite load remaining,[14],134% (inactive)
same,viability,[14],92.6%
same,AC50,[1],8330 nM (active)
same,outcome,[2],inactive
same,outcome,[3],inactive
same,outcome,[4],inactive
same,fold change,[10]; [16],1.07 (inactive)
same,fold change,[10]; [17],0.873
same,cell count,[10]; [18],1670
same,cell count,[10]; [19],1560
same,z-score,[11]; [20],-2.58 (inactive)
same,z-score,[11]; [21],0.0762
CC(C)(C)c1nc2c3cc[nH]c(=O)c3c3cc(F)ccc3c2[nH]1,parasite load remaining,[14],88% (inactive)
same,viability,[14],127%
same,liver cell % of control,[15],205% and 286% and 305%
same,parasite % of control,[15],128% (inactive) and 18.5% (inactive) and 5.35% (inactive)
same,AC50,[1],16600 nM (active)
same,outcome,[2],inactive
same,AC50,[5],1480 nM (active)
